In article PMC4336329 (PLoS ONE, 2015):
Out of some 310,000 compounds screened, about 14,000 (4.5%) showed an effect of 50% or more. The effect is printed as a negative number. The full list was thinned out, with strong results kept by preference.

The molecules below were run against human ether-à-go-go-related gene (hERG) potassium channel (human, UniProt Q12809) (assay: primary screen, population patch clamp on CHO cells stably expressing hERG; higher = less effect of the substance).
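Also: peak tail current of the secondary pulse compared with the same well before compound.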

human ether-à-go-go-related gene (hERG) potassium channel, sequence (Q12809 whole entry, looked up): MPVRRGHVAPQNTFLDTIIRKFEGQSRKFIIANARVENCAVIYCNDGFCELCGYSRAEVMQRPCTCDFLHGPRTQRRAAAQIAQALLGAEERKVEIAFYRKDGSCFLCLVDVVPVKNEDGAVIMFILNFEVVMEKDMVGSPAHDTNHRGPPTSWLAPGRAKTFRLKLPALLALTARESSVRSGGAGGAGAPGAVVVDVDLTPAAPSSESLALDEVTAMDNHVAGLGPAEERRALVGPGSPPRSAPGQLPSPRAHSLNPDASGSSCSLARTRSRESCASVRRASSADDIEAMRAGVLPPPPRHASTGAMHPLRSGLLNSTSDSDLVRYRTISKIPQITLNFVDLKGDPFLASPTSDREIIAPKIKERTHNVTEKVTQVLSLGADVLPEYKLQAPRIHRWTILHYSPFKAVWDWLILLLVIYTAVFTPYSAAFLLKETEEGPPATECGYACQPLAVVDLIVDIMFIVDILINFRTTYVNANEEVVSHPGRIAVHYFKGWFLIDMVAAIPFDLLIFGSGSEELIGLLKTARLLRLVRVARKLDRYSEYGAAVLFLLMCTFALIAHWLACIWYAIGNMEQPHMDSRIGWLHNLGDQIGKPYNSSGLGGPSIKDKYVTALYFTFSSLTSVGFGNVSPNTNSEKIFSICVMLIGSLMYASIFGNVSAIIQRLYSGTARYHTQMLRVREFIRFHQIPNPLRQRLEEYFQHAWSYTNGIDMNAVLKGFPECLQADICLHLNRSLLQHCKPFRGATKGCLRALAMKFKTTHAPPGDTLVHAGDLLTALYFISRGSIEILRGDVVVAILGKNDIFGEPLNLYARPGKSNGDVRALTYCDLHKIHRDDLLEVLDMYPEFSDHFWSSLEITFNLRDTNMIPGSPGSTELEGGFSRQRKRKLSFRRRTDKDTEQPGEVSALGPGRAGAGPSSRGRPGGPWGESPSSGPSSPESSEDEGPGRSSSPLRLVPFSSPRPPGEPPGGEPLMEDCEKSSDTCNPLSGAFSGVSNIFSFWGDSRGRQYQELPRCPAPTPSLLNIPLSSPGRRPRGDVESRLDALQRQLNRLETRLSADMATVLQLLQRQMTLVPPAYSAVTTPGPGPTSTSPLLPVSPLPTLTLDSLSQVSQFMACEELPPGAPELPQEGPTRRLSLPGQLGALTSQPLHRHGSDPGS

First: CCOC(=O)C1(C)NC(c2ccco2)C2C(=O)N(c3ccc(C)cc3)C(=O)C21 (stereo not shown)
Second: CC(=O)N1CC(=O)Nc2ccc(C)cc2C1c1ccccc1 (stereo not shown)
The “hERG current change (%, negative = inhibition) at 10uM” value of the first is lower: 11.3% for the first, 14.7% for the second.

First: C=CCSc1nc2ccccc2n2cnnc12
Second: Cc1ccc(C(=O)NCCC(=O)Nc2ccccc2C)cc1
The “hERG current change (%, negative = inhibition) at 10uM” value of the first is lower: -18.5% for the first, 19.5% for the second.

First: Cc1ccccc1C(=O)N1CC(=O)Nc2ccc(F)cc2C1c1ccc(F)cc1 (stereo not shown)
Second: COc1ccccc1C(=O)N1CC(=O)Nc2ccc(C)cc2C1c1ccc(F)cc1 (stereo not shown)
The “hERG current change (%, negative = inhibition) at 10uM” value of the first is higher: -16.1% for the first, -38.6% for the second.

First: Cc1ccc2c(c1)C(c1ccc(F)cc1)N(C(=O)c1cc3ccccc3oc1=O)CC(=O)N2 (stereo not shown)
Second: O=C1CN(C(=O)c2cc3ccccc3oc2=O)C(c2ccc(F)cc2)c2cc(F)ccc2N1 (stereo not shown)
The “hERG current change (%, negative = inhibition) at 10uM” value of the first is lower: -55% for the first, -32.1% for the second.

Compared with `Cc1ccc2c(c1)C(c1ccccc1)N(C(=O)c1ccccc1)CC(=O)N2` (stereo not shown), `Cc1ccc2c(c1)C(c1ccccc1)N(C(=O)c1ccc(F)cc1)CC(=O)N2` (stereo not shown) is higher in “hERG current change (%, negative = inhibition) at 10uM” value: -7.17% for the first, -6.99% for the second.

Going from `Cc1ccc2c(c1)C(c1ccccc1)N(C(=O)c1cc3ccccc3oc1=O)CC(=O)N2` (stereo not shown) to `O=C1CN(C(=O)c2cc3ccccc3oc2=O)C(c2ccccc2)c2cc(F)ccc2N1` (stereo not shown), the “hERG current change (%, negative = inhibition) at 10uM” value rises from -65.1% to -33.9%.

Compared with `O=C1CN(C(=O)c2cc3ccccc3oc2=O)C(c2ccc(F)cc2)c2cc(Br)ccc2N1` (stereo not shown), `O=C1CN(C(=O)c2c(F)cccc2F)C(c2ccc(F)cc2)c2cc(Br)ccc2N1` (stereo not shown) is higher in “hERG current change (%, negative = inhibition) at 10uM” value: -68.6% for the first, -35.8% for the second.

First: Cc1ccc2c(c1)C(c1ccccc1)N(C(=O)c1cccc([N+](=O)[O-])c1)CC(=O)N2 (stereo not shown)
Second: COCCNC(=O)Cn1cc(/C=C2\C(=O)NC(=O)N(c3ccccc3F)C2=O)c2ccccc21
The “hERG current change (%, negative = inhibition) at 10uM” value of the first is lower: -55.6% for the first, 17% for the second.

Compared with `CC1(C)OC(=O)C(=CNc2cccc(C(=O)O)c2)C(=O)O1`, `C/C(=N\NC(=O)c1c(Br)c(C)nn1C)c1cccc(NC(=O)c2ccccc2C)c1` is lower in “hERG current change (%, negative = inhibition) at 10uM” value: 18.7% for the first, -4.71% for the second.

Compared with `COc1cc(/C=N/NC(=O)C(=O)NCC2CCCO2)cc(Cl)c1O` (stereo not shown), `O=C(NC1CCCCCC1)C(=S)NCc1ccccc1` is lower in “hERG current change (%, negative = inhibition) at 10uM” value: 31.8% for the first, 5.94% for the second.

First: O=C(Nc1ccccc1)Nc1nc(-c2ccc(F)c(F)c2)cs1
Second: Cc1c(C)n2c(SCC(=O)N3CC(C)OC(C)C3)nnc2[nH]c1=O (stereo not shown)
The “hERG current change (%, negative = inhibition) at 10uM” value of the first is higher: 16.3% for the first, 9.45% for the second.
